The results in this text go back to PubChem BioAssay (Tox21).

Assay [1] can be described thus: qHTS assay to identify small molecule agonists of the vitamin D receptor (VDR) signaling pathway - cell viability counter screen (AID 743224). Note: nearly all actives have a fitted effect of over 50% in size. Note: potency is the fitted concentration of half-maximal effect. An outline of the steps: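 Compounds were pin-transferred onto VDR-bla cells plated 4 h earlier; following 16 h incubation at 37C, cell viability was quantified by CellTiter-Glo luminescence after 30 min at room temperature.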
(Quantitative high-throughput screening tests each substance at several concentrations.)

Assay [2] in a line: qHTS assay to identify small molecule antagonists of the vitamin D receptor (VDR) signaling pathway - cell viability counter screen (AID 743225). Note: nearly all actives have a fitted effect of over 50% in size. An outline of the steps: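 VDR-bla HEK 293T cells, 4 h pre-incubation at 37C, then compound plus 1-alpha,25-dihydroxyvitamin D3 (3 nM final) for 16 h. After the beta-lactamase FRET read, CellTiter-Glo was added to the same wells; luminescence after 30 min at room temperature.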

The nature of assay [3]: qHTS assay to identify small molecule agonists of the NFkB signaling pathway (AID 1159509; active = well fitted curve in the direction sought with a large enough effect in the signal ratio in the repeat runs, not every such curve was filed as active; the % refers to the signal ratio). An outline of the steps: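 Agonist activity was read as beta-lactamase-driven FRET change (460 and 530 nm emission, 405 nm excitation) following 1.5 hr substrate loading at room temperature. Beforehand, ME-180 NFkB-bla reporter cells were treated with compounds for 5 hr at 37 C.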

Assay [4] is described as follows: qHTS assay to identify small molecule agonists of the NFkB signaling pathway - cell viability counter screen (AID 1159515; calls by dose curve; note: nearly all actives have a fitted effect of over 55% in size). The method, boiled down:
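Parallel cytotoxicity counter screen in ME-180 cells carrying an NFkB-response-element beta-lactamase reporter, 2,000 cells/well. Compound exposure lasted 5 hr at 37 C, 5% CO2. Cell viability was quantified by CellTiter-Glo luminescence.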

A short description of assay [5]: qHTS assay to identify small molecule agonists of the endoplasmic reticulum stress response signaling pathway - cell viability counter screen (AID 1159517; calls by dose curve;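 note: HeLa cells carrying an ER stress response element beta-lactamase reporter; nearly all actives have a fitted effect of over 50% in size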). The method, boiled down: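 ESRE-bla HeLa cells (1,500/well) were plated overnight at 37 C and exposed to compounds for 5 hr. After the 2 hr beta-lactamase substrate read, CellTiter-Glo went into the same wells, and luminescence was read after 30 min at room temperature.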

A short description of assay [6]: qHTS assay to identify small molecule antagonists of the retinoid-related orphan receptor gamma (ROR-gamma) signaling pathway - cell viability counter screen (AID 1159520). Note: nearly all actives have a fitted effect of over 50% in size. The method, boiled down:
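Cytotoxicity was read from cellular ATP (CellTiter-Glo luminescence) after 16 hr at 37 C with 1 uM doxycycline induction. The inducer was added 2 hr after compound transfer to Tet-on ROR gamma CHO cells.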

In assay [7] the target is Nuclear receptor ROR-gamma (Homo sapiens) (UniProt P51449). The experiment in a line: qHTS assay to identify small molecule antagonists of the retinoid-related orphan receptor gamma (ROR-gamma) signaling pathway (AID 1159521; note: nearly all actives have a fitted effect of over 50% in size; note: potency is the fitted concentration of half-maximal effect). The method, boiled down: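 Tet-on RORγ CHO cells carrying a ROR response element–luciferase reporter were pretreated with compounds for 2 h, then induced with 1 uM (final) doxycycline hyclate for 16 h at 37 C. Antagonism was read as decreased ONE-Glo luminescence.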

Assay [8] is described as follows: qHTS assay to identify small molecule agonists of the AP-1 signaling pathway - cell viability counter screen (AID 1159525; calls by dose curve; note: nearly all actives have a fitted effect of over 55% in size). An outline of the steps: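 Intracellular ATP by Cell Titer Glo luminescence (30 min, RT) in the same ME-180 AP-1-bla wells after the 5 h compound exposure at 37 °C. Normalised to tetra n-octyl ammonium bromide and DMSO controls.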
A short description of assay [9]: qHTS assay to identify small molecule agonists of the AP-1 signaling pathway (AID 1159526; calls by dose curve).
Assay [10] can be described thus: qHTS assay to identify small molecule agonists of the RXR signaling pathway - cell viability counter screen (AID 1159529). Note: nearly all actives have a fitted effect of over 50% in size. Note: potency is the fitted concentration of half-maximal effect. An outline of the steps: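 RXR-alpha-UAS-bla HEK 293T cells in medium with 2% charcoal-stripped FBS were preincubated 5 hr, then exposed to compounds for 16 hr at 37 C. Viability was read as CellTiter-Glo luminescence after 30 min at room temperature.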

The nature of assay [11]: qHTS assay to identify small molecule antagonists of the retinoid acid receptor (RAR) signaling pathway - cell viability counter screen (AID 1159551). Note: nearly all actives have a fitted effect of over 35% in size. An outline of the steps: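 ATP-based viability, C3RL4 cells, 6 h at 37 C with 1 uM final retinol co-added after compound; luminescence read 30 min post CellTiter-Glo, RT.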
A short description of assay [12]: qHTS assay to identify small molecule agonists of the retinoic acid receptor (RAR) signaling pathway (AID 1159553). Note: potency is the fitted concentration of half-maximal effect. Particulars: C3RL4 RARE luciferase reporter, agonist, 6 h; activation: at 73.3 µM (top of the series) unless noted. The method, boiled down:
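Quantitative high-throughput format: the Tox21 10K library was tested on C3RL4 RARE-luciferase cells for 6 hr at 37 C and 5% CO2, with luminescence measured after a 30 min room-temperature reagent step.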

Assay [13] can be described thus: qHTS assay to identify small molecule antagonists of the retinoic acid receptor (RAR) signaling pathway (AID 1159552; note: nearly all actives have a fitted effect of over 50% in size). An outline of the steps: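 RARE-luc C3RL4 cells; cpds + 1 uM (final) retinol, 6 hr, 37 C/5% CO2; luciferase reagent, 30 min RT, luminescence readout. Inhibitors of retinol-driven signal scored.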
Assay [14] is described as follows: qHTS assay to identify small molecule agonists of the endoplasmic reticulum stress response signaling pathway (AID 1159516; active = well fitted activation curve with a large enough effect in the signal ratio in the repeat runs, not every such curve was filed as active; the % refers to the signal ratio). An outline of the steps:
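Using a HeLa line with an ESRE-driven beta-lactamase gene, agonist activity was measured by FRET substrate fluorescence (460 and 530 nm emission) after cells were treated with compounds for 5 hr at 37 C and 5% CO2.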

Assay [15] has as its target Retinoic acid receptor RXR-alpha (Homo sapiens) (UniProt P19793). The experiment in a line: qHTS assay to identify small molecule agonists of the RXR signaling pathway (AID 1159527; calls by dose curve; note: nearly all actives have a fitted effect of over 35% in size). An outline of the steps: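 GeneBLAzer RXR-alpha-UAS-bla HEK 293T cells in medium with 2% charcoal-stripped FBS, pre-incubated 5 hr at 37 C, then exposed to compounds 16 hr. Beta-lactamase reporter read by FRET substrate, 2 hr room temperature, 460/530 nm emission.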

Assay [16] is described as follows: qHTS assay to identify small molecule antagonists of the estrogen related receptor (ERR) signaling pathway - cell viability counter screen (AID 1224818).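 Note: viability measured after 17.5 h of compound exposure.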 The method, boiled down:
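Quantitative high-throughput viability counter screen in ERR cells. Compounds (DMSO) incubated 17.5 h at 37 C; read-out was CellTiter-Fluor fluorescence.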

A short description of assay [17]: qHTS assay to identify small molecule antagonists of the estrogen related receptor signaling pathway with the pleiotropic PPARgamma coactivator (PGC) cell viability counter screen (AID 1224822). The method, boiled down:
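Cytotoxicity in the PGC/ERR cell line is assessed with CellTiter-Fluor, read as fluorescence intensity 30 min after reagent addition, following 17.5 h compound treatment at 37 C.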

Structures are written as SMILES. “And” between values parts separate entries of the source, which are not always exact repeats. Equal values may be shown once. Inconclusive results are not listed. The source made the active and inactive calls. Unless noted, calls come from the whole dose curve; as a rule, active = well fitted curve in the direction sought with a large enough effect in the repeat runs; inconclusive = weak or mixed curves; inactive = no such curve, though single readings can be large; an effect the other way counts as inactive or inconclusive.

Chain of Retinoic acid receptor RXR-alpha (Homo sapiens) (P19793 whole entry, looked up): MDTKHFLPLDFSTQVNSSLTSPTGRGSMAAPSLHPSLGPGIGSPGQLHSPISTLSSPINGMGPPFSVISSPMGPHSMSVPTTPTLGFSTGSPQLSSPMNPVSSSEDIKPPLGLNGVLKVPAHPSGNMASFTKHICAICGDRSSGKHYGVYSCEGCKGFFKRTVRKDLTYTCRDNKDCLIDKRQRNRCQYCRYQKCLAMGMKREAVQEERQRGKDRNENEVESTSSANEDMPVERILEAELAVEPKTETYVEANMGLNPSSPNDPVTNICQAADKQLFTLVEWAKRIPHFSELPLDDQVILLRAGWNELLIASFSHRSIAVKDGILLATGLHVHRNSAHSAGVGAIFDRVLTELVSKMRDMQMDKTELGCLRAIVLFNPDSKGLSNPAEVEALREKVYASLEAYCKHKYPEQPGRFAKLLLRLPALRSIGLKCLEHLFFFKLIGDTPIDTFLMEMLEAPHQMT

Take `CCOCN(C(=O)CCl)c1c(C)cccc1CC`: the Potency entry in assay [1], in [2], in [4], in assay [5], in assay [6] and in [8] was “inactive” each time. Besides, the Potency result in [10], in [11] and in assay [12] was “inactive” in each case. Also, the compound was classed as inactive in assay [3] and in [9]. The Potency in assay [7] was 45.9 µM (active) and 27.3 µM (active).

`Nc1ccc(-c2ccc(N)c(N)c2)cc1N`: the Potency result in [1], in [2], in assay [4], in assay [5], in assay [6] and in [8] was “inactive” each time. In addition, the Potency result in assay [10], in [11] and in assay [13] was “inactive” in each case. For the same compound, in assay [3], the result was inactive. Moreover, the Potency in [7] is 27.2 µM (active); in assay [12], 10.8 µM (active) and 8.63 µM (active).

Regarding `CNC(=O)Oc1cccc2c1OC(C)(C)O2`, the Potency result in assay [1], in assay [2], in assay [4], in [5], in [6] and in [8] was “inactive” each time. Also, the Potency result in [15] and in [10] was “inactive” each time. For the same compound, the call in [3], in [14] and in [9] was inactive.

As to `CC(C)N(C(=O)SCC(Cl)=C(Cl)Cl)C(C)C`, the Potency entry in [2], in assay [4], in assay [5], in assay [6], in [7] and in assay [8] was “inactive” in each case. Also, the Potency result in assay [15], in [10], in [13] and in assay [12] was “inactive” in each case. Besides, the outcome in [3] was inactive.

Consider `CCCCN(CC)c1c([N+](=O)[O-])cc(C(F)(F)F)cc1[N+](=O)[O-]`, for which the Potency result in assay [1], in assay [2], in assay [4], in assay [5], in assay [6] and in assay [7] was “inactive” throughout. For the same compound, the Potency entry in assay [8], in assay [15], in assay [10], in [13] and in assay [12] was “inactive” throughout. In addition, the result in [3] and in assay [9] was inactive.

Turning to `COC(=O)c1sccc1S(=O)(=O)NC(=O)Nc1nc(C)nc(OC)n1`, the Potency entry in assay [1], in [2], in [4], in assay [5], in [6] and in assay [8] was “inactive” each time. Further, the Potency result in [15], in [10], in assay [13] and in [12] was “inactive” each time. Besides, the compound was classed as inactive in assay [3], in assay [14] and in [9].

On to `Nc1ccncc1`, for which the Potency result in [1], in [2], in [4], in assay [5], in assay [6] and in assay [8] was “inactive” in each case. For the same compound, the Potency entry in assay [15], in [10] and in [17] was “inactive” throughout. Moreover, the call in assay [3], in [14], in assay [9] and in assay [16] was inactive.

In the case of `NNC(N)=S`, the figures for the Potency in assay [1] and in [10] were 32.1 µM (active) and 18.1 µM (active), respectively. The Potency result in assay [2], in [4], in assay [5], in assay [6], in [7] and in [8] was “inactive” throughout. In addition, the Potency result in assay [11] and in [13] was “inactive” each time. Moreover, the compound was called inactive in assay [3] and in [14].

On to `Oc1c(Cl)c(Cl)c(Cl)c(Cl)c1Cl`, for which the Potency result in [2], in [4], in assay [5], in assay [6], in [8] and in assay [10] was “inactive” in each case. The Potency entry in [11], in assay [13] and in assay [12] was “inactive” in each case. Moreover, the result in assay [3] and in assay [9] was inactive. In addition, in assay [7], the Potency is 54.5 µM (active).

As for `COc1ccc(C(CN(C)C)C2(O)CCCCC2)cc1` (configuration not stated), the Potency entry in assay [1], in assay [2], in [4], in assay [5], in assay [6] and in assay [8] was “inactive” throughout. In addition, the Potency entry in [15], in assay [10] and in [17] was “inactive” each time. The result in [3], in assay [14], in assay [9] and in assay [16] was inactive.
